Experimental data: PubChem BioAssay (NCATS)
Active and inactive are the calls of the source. The call rests on the fitted dose curve.

Assay: Cell Proliferation Assay Versus the ED40515 IL2 Dependent ATL cell lines (AID 1053195)
Conditions: ED40515 IL2-dependent ATL cells
From the text: Adult T-cell leukemia (ATL) develops in individuals infected with human T-cell lymphotropic virus-1 (HTLV-1). Clinically, ATL is subclassified into four subtypes: smoldering, chronic, lymphomatous, and acute. Two autocrine loops (IL-2/IL-2Ralpha and IL-15/IL-15Ralpha) and one paracrine stimulation loop that involves IL-9 expression by ATL cells and IL-9Ralpha expression on monocytes are required to maintain viability and proliferation in the smoldering and chronic forms of the disease. These assays examined the differential response profiles for the MIPE library of approved and investigational drugs versus an IL2 dependent and independent matched ATL cell line, with the current submission examining the differential response profiles for drugs on an IL2 dependent matched ATL cell line.
Plate log growing ED40515 +IL2 cells: 1000cells/ well in 5uL phenol red free RPMI +5% FBS +1x p/s, Glutamine using 1536 well white griener tissue culture plates and multidrop cassette acoustic dispensing Columns 1 and 3 DMSO Columns 2 and 4, 9.2 uM Bortezomib Incubate 48 hours for celltiter glo 37C with 5%CO2 and 95% humidity with low evaporation lids Dispense 3 uL per well of cell titer glo with multidrop Incubate for 15 minutes at RT Read on VL/2 using Luminesence Wheel (Filter A)

| SMILES | Potency |
| --- | --- |
| Cc1ccnc(NS(=O)(=O)c2ccc(NC(=O)Nc3ccc(S(=O)(=O)Nc4nccc(C)n4)cc3)cc2)n1 | 23.5 µM (active) |
| COc1cc2nccc(Oc3ccc(NC(=O)NC4CC4)c(Cl)c3)c2cc1C(N)=O | 20.9 µM (active) |
| CN(C)c1ccc(Nc2nc(N)n(C(=O)c3c(F)cccc3F)n2)cc1 | 0.743 µM (active) |
| Clc1ccc(Nc2nnc(Cc3ccncc3)c3ccccc23)cc1 | 37.2 µM (active) |
| O=C(OCC#CCSc1nnc(-c2ccc3ccccc3c2)o1)c1cc2ccccc2s1 | 11.8 µM (active) |
| C[C@]12CCC(=O)C=C1CC[C@@H]1[C@@H]2[C@@H](O)C[C@@]2(C)[C@H]1CC[C@]2(O)C(=O)CO | 14.8 µM (active) |
| CN(C)c1ccc(C2Nc3ccc4ccccc4c3C3=C2C(=O)CC(C)(C)C3)cc1Br (stereo not given) | 14.8 µM (active) |
| COc1ccc(COc2cc3oc(=O)c4cc(C(C)O)ccc4c3cc2OC)cc1 (stereo not given) | 18.7 µM (active) |
| NC(=O)c1ccc(-c2nc(-c3ccc4c(c3)OCO4)c(-c3ccccn3)[nH]2)cc1 | 37.2 µM (active) |
| O=C(c1cc(Cc2n[nH]c(=O)c3ccccc23)ccc1F)N1CCN(C(=O)C2CC2)CC1 | 16.6 µM (active) |
| Cc1cccc(-c2[nH]c(C(C)(C)C)nc2-c2ccc3nccnc3c2)n1 | 16.6 µM (active) |
| COc1ccc(-c2ccc3c(N4CCOC[C@H]4C)nc(N4CCOC[C@H]4C)nc3n2)cc1CO | 0.0935 µM (active) |
| O=c1[nH]c(-c2ccc(C(F)(F)F)cc2)nc2c1CSCC2 | 26.4 µM (active) |
| CN[C@@H](C)C(=O)N[C@H]1CCCC[C@H]2CC[C@@H](C(=O)N[C@@H](c3ccccc3)c3cn(CCCCc4ccc(CCCCn5cc([C@@H](NC(=O)[C@@H]6CC[C@@H]7CCCC[C@H](NC(=O)[C@H](C)NC)C(=O)N76)c6ccccc6)nn5)cc4)nn3)N2C1=O | 23.5 µM (active) |
| CS(=O)(=O)c1ccc(C(=O)Nc2ccc(Cl)c(-c3ccccn3)c2)c(Cl)c1 | 13.2 µM (active) |
| Cn1cnc2c(F)c(Nc3ccc(Br)cc3Cl)c(C(=O)NOCCO)cc21 | 16.6 µM (active) |
| Nc1cccc(S(=O)(=O)N2CCCN(S(=O)(=O)c3ccc4c(c3)OCCO4)CC2)c1 | 16.6 µM (active) |
| Cc1csc(NC(=O)c2sc3nc4c(c(C(F)(F)F)c3c2N)CCC4)n1 | 18.7 µM (active) |
| CC[C@@H](C)[C@H](NC(=O)[C@H](CC1CCCCC1)NC(=O)c1ccno1)C(=O)N1CCC2(CCc3ccccc32)CC1 | 2.64 µM (active) |
| Cc1c(C)c2c(c(C)c1O)CCC(C)(COc1ccc(CC3SC(=O)NC3=O)cc1)O2 (stereo not given) | 16.6 µM (active) |

| SMILES | Potency |
| --- | --- |
| CCOc1ccc(Cc2cc([C@@H]3O[C@H](CO)[C@@H](O)[C@H](O)[C@@H]3O)ccc2Cl)cc1 | 4.69 µM (active) |
| O=C(Nc1cccnc1)N1CCC(Cc2cccc(Oc3ccc(C(F)(F)F)cn3)c2)CC1 | 5.9 µM (active) |
| CCN(CC)CCCC(C)Nc1nc(C)cc(Nc2ccc3nc(C)cc(N)c3c2)n1 (stereo not given) | 18.7 µM (active) |
| COc1cc2c(cc1OC)CN(CCc1ccc(NC(=O)c3cccc4c(=O)c5cccc(OC)c5[nH]c34)cc1)CC2 | 16.6 µM (active) |
| CN(C)C(=O)c1ccc(S(=O)(=O)c2ccc(NC(=O)[C@@](C)(O)C(F)(F)F)c(Cl)c2)cc1 | 0.332 µM (active) |
| Cc1cnc(Nc2ccc(OCCN3CCCC3)cc2)nc1Nc1cccc(S(=O)(=O)NC(C)(C)C)c1 | 20.9 µM (active) |
| O=C1CCCC2=C1C(c1[nH]ncc1Cl)N=C(Nc1nc3ccccc3o1)N2 (stereo not given) | 29.6 µM (active) |
| CC(C)OC(=O)C1=CN(C(=O)c2ccc(F)c(F)c2)CC(C)(C)c2c1[nH]c1ccccc21 | 4.18 µM (active) |
| Cn1cc(-c2ccc3nnc(C(F)(F)c4ccc5ncccc5c4)n3n2)cn1 | 7.43 µM (active) |
| Oc1cccc(-c2nc(N3CCOCC3)c3oc4ncccc4c3n2)c1 | 0.743 µM (active) |
| COc1cc(Nc2ncc3c(n2)-c2ccc(Cl)cc2C(c2c(F)cccc2OC)=NC3)ccc1C(=O)O | 0.0066 µM (active) |
| COCC(=O)NCC=Cc1ccc2ncnc(Nc3ccc(Oc4ccc(C)nc4)c(C)c3)c2c1 | 4.69 µM (active) |
| C[C@H](NC(=O)Cc1cc(F)cc(F)c1)C(=O)N[C@@H]1C(=O)N(C)c2ccccc2-c2ccccc21 | 20.9 µM (active) |
| COc1c(Cl)cc2c([nH]c3cnccc32)c1NC(=O)c1cccnc1C | 33.2 µM (active) |
| COc1ccc(-c2oc3cc(OC)ccc3c2C(=O)c2ccc(C#N)cc2)cc1 | 20.9 µM (active) |
| OC[C@H](Cc1ccccc1)Nc1nc(Oc2ccc3c(c2)CCC3)nc2c1ncn2Cc1ccc(-c2ccccc2)cc1 | 13.2 µM (active) |
| CCCS(=O)(=O)Nc1ccc(F)c(C(=O)c2c[nH]c3ncc(-c4ccc(Cl)cc4)cc23)c1F | 20.9 µM (active) |
| CN(C(=O)c1ccc(F)cc1C(F)(F)F)C1CCN(c2nnc(-c3ccnn3C)c3ccccc23)CC1 | 2.96 µM (active) |
| COc1ccc(C2=N[C@H](c3ccc(Cl)cc3)[C@H](c3ccc(Cl)cc3)N2C(=O)N2CCNC(=O)C2)c(OC(C)C)c1 | 20.9 µM (active) |
| CC1(C)CNc2cc(NC(=O)c3cccnc3NCc3ccncc3)ccc21 | 23.5 µM (active) |
